These results are taken from PubChem BioAssay.

Experiment [1] concerns Human papillomavirus type 1a protein E7 (residues 44-93). Put plainly: HPV1a E7 fragment binders on microarrays, primary screen, biochemical, small-molecule microarray, residues 44-93, 635 nm fluorescence (AID 1108).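 Note: E7 fragment applied at 1 µg/mL in TBST for 1 h at 4 C; score combines spot fluorescence with its signal to noise ratio.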 To be noted: small-molecule microarray binding, fluorescence 635 nm; higher = more signal.
The nature of experiment [2]: modulators of HCV replicon luciferase signal, primary screen, HCV replication inhibitor project, Huh7 cells, luciferase reporter (AID 1109).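 Note: huh7 hepatoma cells harbouring a luciferase neomycin HCV replicon reporter; luciferase luminescence as measure of HCV replicon replication; test concentration not given here.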 To be noted: 48 h, higher = more signal.
In experiment [3] the target is Left-right determination factor 2 (Homo sapiens) (UniProt O00292). Put plainly: LEFTY2 binders on small-molecule microarrays, primary screen, biochemical, small-molecule microarray, 635 nm fluorescence scan (AID 1110). To be noted: LEFTY2 binding, higher = more signal.
Sequence of Left-right determination factor 2 (Homo sapiens) (O00292 whole entry, looked up): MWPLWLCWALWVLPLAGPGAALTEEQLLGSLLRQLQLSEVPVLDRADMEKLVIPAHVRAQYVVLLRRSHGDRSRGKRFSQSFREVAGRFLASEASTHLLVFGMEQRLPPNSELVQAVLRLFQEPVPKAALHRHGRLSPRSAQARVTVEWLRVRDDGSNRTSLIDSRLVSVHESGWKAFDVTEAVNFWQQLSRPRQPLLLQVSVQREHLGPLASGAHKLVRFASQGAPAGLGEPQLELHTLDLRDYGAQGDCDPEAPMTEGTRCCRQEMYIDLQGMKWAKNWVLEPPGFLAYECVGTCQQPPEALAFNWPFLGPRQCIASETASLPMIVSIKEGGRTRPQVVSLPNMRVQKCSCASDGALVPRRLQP
In experiment [4] the target is Calmodulin-1 (Homo sapiens) (UniProt P0DP23). Put plainly: CALM1 binders on microarrays, EGTA buffer, profiling panel, biochemical, small-molecule microarray, Cy5-labelled CALM1 (AID 1111).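 Note: labelled calmodulin applied in Tris saline Tween buffer holding calcium plus EGTA and DTT.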 Conditions: Cy5-CALM1 binding fluorescence, higher = more signal.
The target is the same in experiment [5]. The experiment is described as follows: calcium-bound CALM1 binders on microarrays, profiling panel, artefact control for SMM control-protein annotation, biochemical, small-molecule microarray, Cy5-labelled CALM1, plus calcium (AID 1112).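 Note: score merges spot fluorescence with signal to noise from triplicate slides.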 To be noted: Cy5-CALM1 binding fluorescence, higher = more signal.
Experiment [6] can be described thus: small-molecule microarray binders of probe aWnt5a, primary screen, biochemical, biotinylated probe, 635/667 nm fluorescence (AID 1113).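 Note: score merges 667 nm fluorescence intensity with signal-to-noise per printed feature.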 Conditions: higher = more signal.
Experiment [7] in a line: small-molecule microarray binders of probe aShh, primary screen, biochemical, biotinylated probe, 635/667 nm fluorescence (AID 1114).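 Note: probe is biotin-labelled aShh protein from a stem cell growth factor screen; measures binding of labelled protein to compounds printed on the slide; score merges feature fluorescence at 667 nm with signal-to-noise.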 To be noted: higher = more signal.
A short description of experiment [8]: small-molecule microarray binders of probe aNog, primary screen, biochemical, biotinylated probe, 635/667 nm fluorescence (AID 1115).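 Note: probe is biotinylated aNog protein used at 0.15 µg/mL for 1 h at 4 C; z-score combines 667 nm fluorescence of each spot with its signal to noise.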 Conditions: higher = more signal.
Experiment [9] concerns the target Torsin-1A-interacting protein 1 (Homo sapiens) (UniProt Q5JTV8). Put plainly: LAP1 binders from COS7 cell lysate, primary screen, small-molecule microarray, 635/667 nm fluorescence (AID 1116). Conditions: COS7-hLAP1 lysate binding, 635 nm fluorescence, higher = more signal.
Experiment [10] concerns the target Alpha-bungarotoxin (Bungarus multicinctus) (UniProt P60615). The experiment is described as follows: alpha-bungarotoxin binders on microarray, profiling panel, artefact control for SMM control protein annotation, biochemical, small-molecule microarray, Alexa647 label, 635/667 nm fluorescence (AID 1117). Conditions: alpha-BTX-A647 binding fluorescence, higher = more signal.

The next experiment has as its target Albumin (Bos taurus) (UniProt P02769). Put plainly: bovine serum albumin binders on microarray, profiling panel, artefact control for SMM control protein annotation, biochemical, small-molecule microarray, Alexa647 label, 635/667 nm fluorescence (AID 1118).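 Note: score merges 667 nm emission intensity and signal-to-noise per printed compound spot.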 Conditions: BSA-A647 binding, fluorescence 635 nm, higher = more signal.
Experiment [11] is described as follows: small-molecule microarray binders of probe aXIP, primary screen, biochemical, NeuroSMM set, 635/667 nm fluorescence (AID 1119).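 Note: probe is the protein aXip251-270 applied at 1 µg/mL to compound-printed slides; binding of probe to printed compounds measured as 667 nm fluorescence plus signal to noise.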 To be noted: higher = more signal, called active from +8 up or from −8 down.
Experiment [12] in a line: small-molecule binders of probe aNOTCH3, primary screen, biochemical, small-molecule microarray, 635/667 nm fluorescence (AID 1120).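 Note: probe is a biotin-tagged antibody raised against NOTCH3 rather than NOTCH3 protein; score merges spot fluorescence near 667 nm with spot signal to noise.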 Conditions: higher = more signal.
A short description of experiment [13]: small-molecule binders of probe aNOTCH2, primary screen, biochemical, small-molecule microarray, 635/667 nm fluorescence (AID 1121).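 Note: score merges feature fluorescence read at 667 nm with its signal to noise.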 Conditions: higher = more signal.
In experiment [14] the target is Carbonic anhydrase 2 (Homo sapiens) (UniProt P00918). Put plainly: CAII small-molecule binders, profiling panel, biochemical, small-molecule microarray, Alexa647-labelled CAII (AID 1122). To be noted: CAII-A647 binding fluorescence, higher = more signal.
Experiment [15] can be described thus: COS7 lysate on small-molecule microarray, probe aHis, 635 nm (AID 1123).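 Note: z-score combines 667nm fluorescence intensity with signal-to-noise per printed compound spot.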 To be noted: COS7 cell lysate, fluorescence, higher = more signal.
A short description of experiment [16]: compound binding in COS7 lysate, probe aLAP1, primary screen, cell lysate, small-molecule microarray (AID 1124).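 Note: lysate comes from COS7 cells expressing LAP1 and is applied at 0.3 µg/mL; score merges spot fluorescence near 667 nm with signal-to-noise over triplicate slides.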 To be noted: probe aLAP1, fluorescence, higher = more signal.
For another experiment, the system named is Sam68 (KHDRBS1). Put plainly: Sam68 small-molecule binders, primary screen, biochemical, small-molecule microarray, 635 nm fluorescence (AID 1125).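 Note: score merges 667 nm channel intensity with signal to noise over triplicate slides.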 Conditions: small-molecule microarray binding, higher = more signal.
Experiment [17] relates to Chordin-like protein 2 (CHRDL2). Put plainly: CHRDL2 small-molecule binders, primary screen, biochemical, small-molecule microarray, 635 nm fluorescence (AID 1126).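 Note: printed compound slides probed with Chrdl2 protein at 4 µg/mL for 1 h at 4 C; score merges 667 nm emission intensity with signal to noise over three replicate slides.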 To be noted: small-molecule microarray binding, fluorescence 635 nm; higher = more signal.
Experiment [18] deals with Concanavalin-A (Canavalia ensiformis) (UniProt P02866). Put plainly: ConA small-molecule binders, primary screen, artefact control for SMM control protein annotation, biochemical, small-molecule microarray, Alexa647 label, 635 nm (AID 1127).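 Note: z combines 667 nm emission intensity with signal-to-noise across three replicate slides.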 To be noted: ConA-A647 binding fluorescence, higher = more signal.
Sequence of Concanavalin-A (Canavalia ensiformis) (P02866 whole entry, looked up): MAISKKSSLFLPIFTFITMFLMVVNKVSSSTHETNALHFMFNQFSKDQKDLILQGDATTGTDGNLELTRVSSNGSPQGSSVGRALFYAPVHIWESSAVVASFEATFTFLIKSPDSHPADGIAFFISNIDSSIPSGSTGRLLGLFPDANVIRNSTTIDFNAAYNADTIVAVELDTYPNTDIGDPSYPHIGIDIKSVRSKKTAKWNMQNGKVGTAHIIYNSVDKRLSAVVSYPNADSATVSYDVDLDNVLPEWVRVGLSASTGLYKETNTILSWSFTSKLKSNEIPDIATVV

Activity calls are given as the source filed them.

Sequence of Torsin-1A-interacting protein 1 (Homo sapiens) (Q5JTV8 whole entry, looked up): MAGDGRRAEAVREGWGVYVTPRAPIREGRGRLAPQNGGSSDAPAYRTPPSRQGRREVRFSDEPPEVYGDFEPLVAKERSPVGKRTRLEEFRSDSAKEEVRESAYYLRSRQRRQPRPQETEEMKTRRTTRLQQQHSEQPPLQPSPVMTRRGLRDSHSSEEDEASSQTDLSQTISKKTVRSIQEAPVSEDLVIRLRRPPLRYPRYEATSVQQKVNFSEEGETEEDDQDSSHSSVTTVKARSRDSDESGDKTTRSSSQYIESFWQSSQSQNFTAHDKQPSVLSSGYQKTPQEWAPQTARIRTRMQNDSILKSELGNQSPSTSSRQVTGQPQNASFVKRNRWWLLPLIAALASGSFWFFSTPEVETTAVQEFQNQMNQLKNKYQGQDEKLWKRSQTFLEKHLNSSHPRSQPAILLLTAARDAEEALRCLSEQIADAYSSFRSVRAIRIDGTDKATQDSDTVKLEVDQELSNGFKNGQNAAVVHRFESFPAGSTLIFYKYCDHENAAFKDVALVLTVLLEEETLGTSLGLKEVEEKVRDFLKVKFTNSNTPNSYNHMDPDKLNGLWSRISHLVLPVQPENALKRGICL
Sequence of Albumin (Bos taurus) (P02769 whole entry, looked up): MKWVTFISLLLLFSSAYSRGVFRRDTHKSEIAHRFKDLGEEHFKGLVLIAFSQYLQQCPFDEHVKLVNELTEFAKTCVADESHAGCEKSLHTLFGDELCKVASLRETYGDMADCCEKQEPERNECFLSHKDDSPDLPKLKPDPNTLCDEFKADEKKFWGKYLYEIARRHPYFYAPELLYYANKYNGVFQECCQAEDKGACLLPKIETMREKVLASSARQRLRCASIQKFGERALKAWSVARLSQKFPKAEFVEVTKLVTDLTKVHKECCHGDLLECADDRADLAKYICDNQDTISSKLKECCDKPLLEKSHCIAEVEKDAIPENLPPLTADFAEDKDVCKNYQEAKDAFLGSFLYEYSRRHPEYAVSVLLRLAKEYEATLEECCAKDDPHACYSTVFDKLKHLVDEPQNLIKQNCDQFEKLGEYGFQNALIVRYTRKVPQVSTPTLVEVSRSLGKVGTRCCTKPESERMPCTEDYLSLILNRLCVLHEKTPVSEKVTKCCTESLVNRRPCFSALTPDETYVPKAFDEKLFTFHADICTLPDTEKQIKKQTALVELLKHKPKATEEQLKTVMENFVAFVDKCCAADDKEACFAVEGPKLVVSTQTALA
Sequence of Alpha-bungarotoxin (Bungarus multicinctus) (P60615 whole entry, looked up): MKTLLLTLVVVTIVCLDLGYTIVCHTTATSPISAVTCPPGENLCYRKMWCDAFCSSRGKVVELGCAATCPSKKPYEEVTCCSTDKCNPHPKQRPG

As to `Cc1ccc(-c2cccc(=O)o2)cc1`, the composite z-score is -1.01 in experiment [1]; 0.418 in experiment [3]; -1.18 in experiment [4]; -0.802 in experiment [5]; -0.145 in [6]; -0.138 in [7]. The composite z-score is 0.11 in experiment [8]; -0.101 in [9]; -0.391 in experiment [10]; -0.682 with Albumin (Bos taurus); -0.15 in experiment [12]; -0.108 in [13]. The composite z-score in [14] was -0.501; in experiment [15], 0.0688; in experiment [16], 0.258; in the experiment on Sam68 (KHDRBS1), -1.39; in experiment [17] it was 0.183; in experiment [18], -0.413. The compound also yielded a z-score in [2] of 0.488. The composite Z-score in experiment [11] is -1.14 (inactive).
Turning to `CCCC=C(CCC)[C@@H](NS(=O)(=O)CC)c1ccccc1`, the composite z-score in experiment [1] is 1.37; in experiment [3], -0.0866; in [4] it was 1.37; in [5], 0.855; in experiment [6] it was 0.0516; in experiment [7], 0.949. Also, the composite z-score in [8] is 1.26; in experiment [9], 0.806; in experiment [10], 0.157; with Albumin (Bos taurus), 0.929; in [12], 0.096; in experiment [13], -0.0194. Moreover, the composite z-score was 0.532 in experiment [14]; 1.68 in experiment [15]; 0.177 in experiment [16]; 1.29 with Sam68 (KHDRBS1); -0.462 in experiment [17]; 1.04 in [18]. For the same compound, the z-score in experiment [2] is -2.68. Moreover, in experiment [11], the composite Z-score was -0.112 (inactive).
With `C[C@]12C(=O)N(CCCO)[C@@H]3C(=O)N(c4ccc(Cl)cc4)CC=CC31O[C@@H]1/C=C\CCCOC(=O)C12` (stereo not given in full), the composite z-score in [1] is -0.202; in experiment [3], -1.31; in experiment [4], -0.887; in experiment [5], -0.203; in [6] it was -0.202; in experiment [7], -0.0904. For the same compound, the composite z-score in experiment [8] was 0.309; in [9], 2.33; in [10], -0.777; with Albumin (Bos taurus) it was 0.309; in [12], -0.305; in [13] it was -0.118. Moreover, the composite z-score in experiment [14] is 0.883; in experiment [15], 1.46; in [16] it was 0.492; in the experiment with Sam68 (KHDRBS1), 0.518; in experiment [17], -1.38; in [18], -0.743. In experiment [2], this compound had a z-score of -0.513. Besides, the composite Z-score in experiment [11] is 0.264 (inactive).
Regarding `O=C1c2ccccc2C(=O)C2CC([C@H]3Oc4ccccc4S(=O)(=O)N4CCC[C@@H]34)=CCC12` (stereo not given in full), the composite z-score in experiment [1] was -0.811; in experiment [3], 0.0197; in experiment [4], -0.488; in [5], 0.184; in [6], -0.124; in experiment [7], -0.0362. Moreover, the composite z-score was -0.273 in experiment [8]; 0.123 in [9]; 0.0404 in [10]; 0.793 with Albumin (Bos taurus); -0.122 in experiment [12]; -0.117 in experiment [13]. The composite z-score was -0.241 in experiment [14]; -0.296 in experiment [15]; -0.363 in experiment [16]; -0.557 with Sam68 (KHDRBS1); 0.139 in experiment [17]; -1 in experiment [18]. This compound displayed a z-score in experiment [2] of -1.34. Besides, the composite Z-score in experiment [11] was 0.251 (inactive).
Regarding `C=CC[C@]1(C(=O)NCC(O)CO)N=C(c2ccc(OCCCO)cc2)O[C@H]1c1ccccc1N=[N+]=[N-]` (stereo not given in full), the composite z-score in experiment [1] was 1.14; in [3], -0.571; in experiment [4], 1.64; in experiment [5], 0.479; in experiment [6] it was 0.106; in experiment [7], 1.09. In addition, the composite z-score in experiment [8] was 1.68; in experiment [9] it was 2.75; in experiment [10] it was -0.0575; with Albumin (Bos taurus), 0.933; in experiment [12], 0.0876; in [13], 0.132. Also, the composite z-score was 0.766 in experiment [14]; 2.78 in [15]; 1.41 in [16]; 0.645 with Sam68 (KHDRBS1); -0.451 in [17]; -0.0308 in experiment [18]. In experiment [2], the z-score is -0.0862. The composite Z-score in [11] was 0.171 (inactive).
As to `COCCCNC(=O)[C@@]1(C)c2ccccc2C(=O)N(c2ccc(C)cn2)[C@H]1c1ccc(CO)cc1`, the composite z-score in experiment [1] was -0.588; in experiment [3], -0.877; in experiment [4], -0.949; in experiment [5] it was -1.12; in [6], -0.172; in experiment [7], 0.283. Besides, the composite z-score in [8] is -0.911; in [9] it was 1.69; in experiment [10], -1.65; with Albumin (Bos taurus), 0.537; in experiment [12] it was -0.463; in experiment [13], -0.135. The composite z-score in [14] is 0.789; in experiment [15], -0.317; in [16], 0.406; in the experiment on Sam68 (KHDRBS1), -0.225; in [17], -0.889; in experiment [18], -0.731. The compound further yielded a z-score in experiment [2] of -0.0063. Moreover, in [11], the composite Z-score was -0.333 (inactive).
